Several values for one entry are separate records, joined by “and”; a condition that tells them apart may be missing. Equal values may be shown once. Results filed as inconclusive are left out. Activity calls are given as the source filed them. Unless noted, calls follow the shape of the full dose curve.
Columns and labels:
[1] = qHTS assay for small molecule agonists of retinoid X receptor alpha signaling (AID 588544); conditions: HEK293T RXRa-UAS-bla, beta-lactamase reporter, 18 h; 530 nm emission;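 as to activation: 0% = DMSO basal wells and 100% = reference agonist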
[2] = biological target: Retinoic acid receptor RXR-alpha (Homo sapiens) (UniProt P19793); assay: as above; conditions: HEK293T RXRa-UAS-bla, beta-lactamase reporter, 18 h; series mostly up to 76.7 µM
[3] = biological target: Thyroid hormone receptor beta (Homo sapiens) (UniProt P10828); assay: qHTS assay for small molecule agonists of thyroid hormone receptor beta signaling (AID 588545); conditions: TR-UAS-bla GripTite HEK 293, beta-lactamase ratio, agonist mode, 18 h, percent of T3 response, DMSO as zero; series mostly up to 76.7 µM;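 also: 0% = DMSO only and 100% = 10 nM T3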
In short: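 TR-UAS-bla-GripTite HEK 293 cells in medium with 2% charcoal/dextran FBS, 0.1 mM NEAA and 1 mM sodium pyruvate were treated with titrated compounds for 18 hrs at 37 C. Beta-lactamase reporter was read with CCF4 dye (ex 405, em 460/530 nm); EC50 from Hill fits.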

[4] = qHTS assay for small molecule antagonists of retinoid X receptor alpha signaling (AID 588546; active = well fitted inhibition curve with a large enough effect in the signal ratio, with a control signal flat, not every such curve was filed as active; the % refers to the signal ratio;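 also: cells stimulated with 9-cis-retinoic acid as agonist; % is scaled to controls: 0 for no effect and ±100 for the full control effect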); conditions: HEK293T RXRa-UAS-bla, beta-lactamase ratio, antagonist mode; measured here: W530 green channel, cytotoxicity proxy
In short: (§1)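 Beta-lactamase reporter inhibition, read as CCF4 fluorescence ratio (ex 405, em 460/530 nm) after 2 h at RT. HEK293T UAS-bla cells, 2500/well, were stimulated with 9-cis-RA at 500 or 100 nM final alongside test compound for 18 h at 37 C.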

[5] = biological target: Retinoic acid receptor RXR-alpha (Homo sapiens) (UniProt P19793); assay: as above; conditions: HEK293T RXRa-UAS-bla, beta-lactamase ratio, antagonist mode
In short: as §1

[6] = biological target: Thyroid hormone receptor beta (Homo sapiens) (UniProt P10828); assay: qHTS assay for small molecule antagonists of thyroid hormone receptor beta signaling (AID 588547; active = well fitted inhibition curve with a large enough effect in the signal ratio, with a control signal flat, not every such curve was filed as active; the % refers to the signal ratio;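 also: cells stimulated with 0.4 nM T3 agonist during compound exposure; % is scaled to controls: 0 for no effect and ±100 for the full control effect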); conditions: TR-UAS-bla HEK293, beta-lactamase ratio, antagonist mode, 18 h
In short: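 Inhibition of T3-driven (0.4nM final) beta-lactamase reporter activity was measured over 0.59 nM to 92 uM compound after 18 h at 37 C. The cells were GripTite HEK293 TR-UAS-bla in charcoal/dextran-stripped serum, with CCF4 ratio read-out and IC50 from Hill fits.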

[7] = biological target: Voltage-gated inwardly rectifying potassium channel KCNH2 (Homo sapiens) (UniProt Q12809); assay: qHTS Assay for Small Molecule Inhibitors of the Human hERG Channel Activity (AID 588834; active = well fitted curve in the direction sought with a large enough effect; an effect the other way counts as inactive or inconclusive;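 also: lower thallium flux fluorescence means stronger hERG block; nearly all actives have a fitted effect of over 50% in size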; also: potency is read from the fitted curve at half-maximal effect); conditions: U2OS BacMam hERG, FluxOR thallium flux fluorescence; series mostly up to 92.2 µM
In short: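 Blockade is seen as reduced FluxOR thallium-flux fluorescence in U2OS cells expressing hERG from a BacMam construct, in Opti-MEM with 2% FCS. Concentration-response data fitted to the Hill equation for AC50.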

[8] = qHTS assay for small molecule activators of the p53 signaling pathway (AID 651743; active = well fitted activation curve with a large enough effect in the signal ratio, not every such curve was filed as active; the % refers to the signal ratio; also: % of control where 0% means no effect); conditions: HCT-116 p53RE-bla, beta-lactamase FRET ratio, 16 h; stronger effect = higher value
In short: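 Screen for p53 pathway agonists uses stably transfected p53RE-bla HCT-116 cells, 4,000 per well, treated 16 h at 37 C with compounds in DMSO.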

[9] = qHTS assay for small molecule disruptors of the mitochondrial membrane potential - 1 hr assay (AID 651754); conditions: series mostly up to 92.2 µM; also: % is scaled to controls: 0 for no effect and ±100 for the full control effect; nearly all actives have a fitted effect of over 35% in size
In short: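 Steps: seed HepG2 cells and let attach overnight; pin-transfer compound or vehicle; incubate 1 hr at 37C; add Mito-MPS dye for 30 min; read two-channel fluorescence for monomer and aggregate forms.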

[10] = qHTS assay for small molecule disruptors of the mitochondrial membrane potential - 5 hr assay (AID 651755); conditions: JC-1-type ratio dye; series mostly up to 92.2 µM; also: % is scaled to controls: 0 for no effect and ±100 for the full control effect; nearly all actives have a fitted effect of over 40% in size
In short: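 HepG2, 2,000 cells/well, overnight attach; cpd or DMSO 5 hr, 37C/5% CO2; Mito-MPS 30 min 37C; fluor 490/535 + 540/590 nm.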

[11] = biological target: Tumor necrosis factor (Homo sapiens) (UniProt P01375); assay: qHTS assay to identify small molecules that stimulate Tumor Necrosis Factor-alpha (TNF-alpha) secretion (AID 651757; active = well fitted curve in the direction sought with a large enough effect in the signal ratio; the % refers to the signal ratio; also: 0% is about no effect); conditions: Human cells, HTRF 665/615 ratio; series mostly up to 92.2 µM
In short: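 Secreted TNF-alpha from compound-treated THP-1 cells (17 hrs, 37 C) was quantified with a homogeneous time-resolved fluorescence antibody assay.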

[12] = qHTS assay to identify small molecules that stimulate interleukin-8 (IL-8) secretion (AID 651758; active = well fitted activation curve with a large enough effect in the signal ratio; the % refers to the signal ratio; also: 0% is about no effect); conditions: HTRF ratio (665/615); series mostly up to 92.2 µM
In short: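 Secreted IL-8 measured by TR-FRET sandwich (cryptate and XL665 antibodies) from THP-1 cells exposed to compound overnight (16 hrs, 37 C).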

[13] = qHTS assay for environmental chemicals that activate the Aryl hydrocarbon Receptor (AhR) signaling pathway (AID 651777; active = well fitted curve in the direction sought with a large enough effect; an effect the other way counts as inactive or inconclusive; also: % of control where 0% means no effect; nearly all actives have a fitted effect of over 15% in size); conditions: 1A2-DRE human hepatoma cells, luciferase, 24 h; activation: stronger effect = higher value
In short: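 1A2-DRE human hepatoma reporter line; 1,200 cells/well; cmpd or DMSO 24 h, 37 C/5% CO2; One-Glo 30 min RT; luciferase lum.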

[14] = biological target: Peroxisome proliferator-activated receptor alpha (Homo sapiens) (UniProt Q07869); assay: qHTS assay for small molecule agonists of the peroxisome proliferator-activated receptor alpha (PPARalpha) signaling pathway (AID 651778; active = well fitted curve in the direction sought with a large enough effect; an effect the other way counts as inactive or inconclusive; also: % of control where 0% means no effect); conditions: PathHunter PPARalpha complementation, chemiluminescence, 6 h; stronger effect = higher value
In short: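 Chemiluminescence from complemented enzyme reported PPARalpha activation in cells after 6 hr of compound treatment at 37 C. The detection reagent was incubated for 60 min at room temperature, and compounds were scored as agonists.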

[15] = biological target: Nuclear receptor ROR-gamma (Homo sapiens) (UniProt P51449); assay: qHTS assay for small molecule antagonists of the retinoid-related orphan receptor gamma (ROR-gamma) signaling pathway (AID 651802; active = well fitted curve in the direction sought with a large enough effect; an effect the other way counts as inactive or inconclusive;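 also: CHO cells with doxycycline-induced ROR-gamma expression; % is scaled to controls: 0 for no effect and ±100 for the full control effect; nearly all actives have a fitted effect of over 60% in size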); conditions: ROR-gamma antagonist cell reporter assay; series mostly up to 92.2 µM
In short: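 Antagonism is scored as a fall in luminescence from a RORE-luciferase reporter in CHO cells expressing ROR under a TET-inducible promoter, measured 16hr after doxycycline induction in the presence of compound.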

[16] = qHTS assay for small molecule agonists of the antioxidant response element (ARE) signaling pathway measured by Nrf2-dependant transcriptional activity (AID 720636; active = well fitted curve in the direction sought with a large enough effect in the repeat runs; an effect the other way counts as inactive or inconclusive;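 also: HepG2 cells with an ARE-driven luciferase reporter; % of control where 0% means no effect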); conditions: ARE-luc HepG2, Nrf2 luciferase reporter, 16 h; series mostly up to 92.4 µM
In short: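 Cells: ARE-luc HepG2 with Nrf2-responsive luciferase. Medium contained 1% dialyzed FBS. Compound exposure lasted 16 hr at 37 C and 5% CO2, followed by ONE-Glo luciferase detection.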

[17] = qHTS assay for small molecule antagonists of the retinoid-related orphan receptor gamma (ROR-gamma) signaling pathway - cell viability counter screen (AID 720652; active = well fitted curve in the direction sought with a large enough effect in the repeat runs; an effect the other way counts as inactive or inconclusive;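 also: CHO reporter cells with doxycycline-induced ROR-gamma expression; compound exposure lasted 16 hr before ATP read; % is scaled to controls: 0 for no effect and ±100 for the full control effect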); conditions: RORgamma reporter cell line viability counter screen; series mostly up to 92.2 µM
In short: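 Cytotoxicity is quantified via intracellular ATP (CellTiter-Glo luminescence) in doxycycline-induced CHO ROR response element-luciferase reporter cells treated with compound for 16 hr at 37 C, 5% CO2.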

[18] = qHTS assay for small molecule agonists of the antioxidant response element (ARE) signaling pathway measured by Nrf2-dependant transcriptional activity - cell viability counter screen (AID 720653; active = well fitted curve in the direction sought with a large enough effect in the repeat runs; an effect the other way counts as inactive or inconclusive; also: % is scaled to controls: 0 for no effect and ±100 for the full control effect); conditions: ARE-bla HepG2 viability, CellTiter-Glo ATP luminescence, 16 h; stronger effect = lower value
In short: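 Cytotoxicity counter screen: intracellular ATP quantified by CellTiter-Glo luminescence in the same ARE-bla HepG2 plates, after 16 h compound exposure and a 2 h beta-lactamase substrate step.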

[19] = qHTS assay for small molecule activators of the nuclear factor-kappa B (NF-kB) signaling pathway (AID 651749; active = well fitted activation curve with a large enough effect in the signal ratio; the % refers to the signal ratio; also: % of control where 0% means no effect); conditions: NF-kB-bla ME-180 cells, beta-lactamase FRET ratio, 16 h; stronger effect = higher value
In short: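 Stably transfected ME-180 line; NF-kB response element upstream of beta-lactamase. Treatment: compound or DMSO, 16 hr. Detection: fluorescent FRET substrate.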

Chain of Tumor necrosis factor (Homo sapiens) (P01375 whole entry, looked up): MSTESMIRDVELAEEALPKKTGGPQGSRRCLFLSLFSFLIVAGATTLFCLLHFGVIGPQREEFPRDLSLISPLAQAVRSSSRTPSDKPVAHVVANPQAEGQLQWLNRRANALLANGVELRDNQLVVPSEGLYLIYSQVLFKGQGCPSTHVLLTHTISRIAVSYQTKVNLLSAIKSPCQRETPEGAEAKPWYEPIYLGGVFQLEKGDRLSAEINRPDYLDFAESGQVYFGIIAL
Chain of Retinoic acid receptor RXR-alpha (Homo sapiens) (P19793 whole entry, looked up): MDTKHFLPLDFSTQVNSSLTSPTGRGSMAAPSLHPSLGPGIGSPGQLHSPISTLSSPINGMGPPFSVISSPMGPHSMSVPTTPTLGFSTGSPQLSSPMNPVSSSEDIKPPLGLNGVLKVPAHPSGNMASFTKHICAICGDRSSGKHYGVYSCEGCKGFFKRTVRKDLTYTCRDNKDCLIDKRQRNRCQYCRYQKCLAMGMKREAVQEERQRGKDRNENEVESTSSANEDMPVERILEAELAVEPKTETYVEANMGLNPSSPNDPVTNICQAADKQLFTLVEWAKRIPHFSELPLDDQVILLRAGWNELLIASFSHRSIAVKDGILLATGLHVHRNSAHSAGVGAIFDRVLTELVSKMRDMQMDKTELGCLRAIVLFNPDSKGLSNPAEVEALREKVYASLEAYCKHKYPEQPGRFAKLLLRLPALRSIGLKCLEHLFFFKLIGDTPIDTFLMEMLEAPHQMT
Chain of Voltage-gated inwardly rectifying potassium channel KCNH2 (Homo sapiens) (Q12809 whole entry, looked up): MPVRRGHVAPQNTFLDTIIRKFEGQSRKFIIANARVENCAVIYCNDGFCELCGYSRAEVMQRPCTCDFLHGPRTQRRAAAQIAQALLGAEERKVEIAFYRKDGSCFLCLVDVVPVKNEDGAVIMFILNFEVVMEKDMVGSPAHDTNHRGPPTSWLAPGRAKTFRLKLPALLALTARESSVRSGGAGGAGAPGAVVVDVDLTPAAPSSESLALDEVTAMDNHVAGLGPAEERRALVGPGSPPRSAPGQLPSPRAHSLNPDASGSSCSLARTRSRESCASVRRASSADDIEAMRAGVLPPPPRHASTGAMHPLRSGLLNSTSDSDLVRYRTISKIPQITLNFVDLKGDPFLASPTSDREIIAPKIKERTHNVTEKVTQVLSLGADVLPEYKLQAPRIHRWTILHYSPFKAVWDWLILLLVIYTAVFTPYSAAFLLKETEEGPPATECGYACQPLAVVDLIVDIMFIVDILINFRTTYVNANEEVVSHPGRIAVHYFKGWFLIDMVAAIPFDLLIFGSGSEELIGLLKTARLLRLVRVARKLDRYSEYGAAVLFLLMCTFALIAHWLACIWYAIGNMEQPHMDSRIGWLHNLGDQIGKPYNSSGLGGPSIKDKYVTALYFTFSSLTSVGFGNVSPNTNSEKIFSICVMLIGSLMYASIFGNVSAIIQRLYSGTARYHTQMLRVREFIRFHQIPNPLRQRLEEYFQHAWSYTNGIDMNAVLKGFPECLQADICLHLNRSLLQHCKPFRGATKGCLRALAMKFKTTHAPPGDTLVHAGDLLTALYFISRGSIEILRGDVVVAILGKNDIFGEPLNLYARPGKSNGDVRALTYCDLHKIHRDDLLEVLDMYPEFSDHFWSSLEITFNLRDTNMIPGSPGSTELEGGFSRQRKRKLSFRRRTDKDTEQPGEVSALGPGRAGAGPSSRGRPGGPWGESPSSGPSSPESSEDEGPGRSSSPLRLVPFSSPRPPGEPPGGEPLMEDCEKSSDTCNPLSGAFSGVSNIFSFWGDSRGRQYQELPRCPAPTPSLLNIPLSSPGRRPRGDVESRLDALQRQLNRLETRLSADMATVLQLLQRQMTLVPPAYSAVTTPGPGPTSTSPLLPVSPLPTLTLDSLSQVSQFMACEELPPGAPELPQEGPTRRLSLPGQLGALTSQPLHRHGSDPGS
Chain of Peroxisome proliferator-activated receptor alpha (Homo sapiens) (Q07869 whole entry, looked up): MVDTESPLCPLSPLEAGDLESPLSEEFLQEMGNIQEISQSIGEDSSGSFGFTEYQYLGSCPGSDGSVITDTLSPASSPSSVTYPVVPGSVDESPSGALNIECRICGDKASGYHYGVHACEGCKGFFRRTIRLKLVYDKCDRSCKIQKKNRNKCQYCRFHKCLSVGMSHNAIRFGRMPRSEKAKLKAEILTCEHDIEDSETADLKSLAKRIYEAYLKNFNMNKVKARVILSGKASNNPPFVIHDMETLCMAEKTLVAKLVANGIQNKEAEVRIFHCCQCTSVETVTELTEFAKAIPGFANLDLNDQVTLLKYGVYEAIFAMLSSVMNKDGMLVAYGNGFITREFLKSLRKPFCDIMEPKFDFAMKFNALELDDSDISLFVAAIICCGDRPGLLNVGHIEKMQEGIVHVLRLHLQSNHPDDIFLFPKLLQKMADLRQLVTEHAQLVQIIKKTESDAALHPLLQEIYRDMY
Chain of Thyroid hormone receptor beta (Homo sapiens) (P10828 whole entry, looked up): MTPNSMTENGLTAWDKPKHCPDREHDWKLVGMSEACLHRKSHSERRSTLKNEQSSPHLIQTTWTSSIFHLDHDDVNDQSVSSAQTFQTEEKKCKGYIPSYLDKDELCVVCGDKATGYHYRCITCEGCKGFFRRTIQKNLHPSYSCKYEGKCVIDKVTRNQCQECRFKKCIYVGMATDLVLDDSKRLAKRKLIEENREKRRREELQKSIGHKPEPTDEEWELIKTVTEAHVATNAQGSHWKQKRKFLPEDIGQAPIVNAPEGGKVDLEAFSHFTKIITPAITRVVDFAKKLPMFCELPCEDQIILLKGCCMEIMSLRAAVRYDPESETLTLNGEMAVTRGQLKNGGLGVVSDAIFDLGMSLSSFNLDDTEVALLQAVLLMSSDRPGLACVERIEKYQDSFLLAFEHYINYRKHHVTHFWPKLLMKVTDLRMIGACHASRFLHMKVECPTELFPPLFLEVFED
Chain of Nuclear receptor ROR-gamma (Homo sapiens) (P51449 whole entry, looked up): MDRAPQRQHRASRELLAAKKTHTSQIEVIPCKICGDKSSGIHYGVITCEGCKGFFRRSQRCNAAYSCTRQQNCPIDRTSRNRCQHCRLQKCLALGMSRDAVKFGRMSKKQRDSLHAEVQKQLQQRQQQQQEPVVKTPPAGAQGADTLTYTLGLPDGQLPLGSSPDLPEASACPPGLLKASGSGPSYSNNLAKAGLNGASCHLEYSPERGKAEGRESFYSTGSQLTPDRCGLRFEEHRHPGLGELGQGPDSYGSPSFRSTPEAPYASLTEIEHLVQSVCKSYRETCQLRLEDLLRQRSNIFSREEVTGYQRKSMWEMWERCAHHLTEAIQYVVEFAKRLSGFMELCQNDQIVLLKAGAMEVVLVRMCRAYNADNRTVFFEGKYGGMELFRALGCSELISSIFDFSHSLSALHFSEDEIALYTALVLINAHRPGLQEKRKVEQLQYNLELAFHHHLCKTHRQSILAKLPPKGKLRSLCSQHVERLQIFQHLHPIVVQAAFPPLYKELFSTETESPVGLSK

O=Cc1ccc(CO)o1
0.176%: max response [4]
-13.3%: max response [1]
inactive: outcome [2] | outcome [3] | max response [5] 8.3% | activity change % (negative = inhibition) [6] 7.62% | Potency [7] | activation [8] -2.06% | Potency [9] | Potency [10] | Potency [11] | Potency [12] | activation [13] -1.71% | max response [14] -3.35% | Potency [15] | outcome [16] | Potency [17] | max response [18] -0.711%

O=C(O)c1ccccc1C(=O)O
4.98%: max response [4]
13.6%: max response [1]
inactive: outcome [2] | outcome [3] | max response [5] -5% | activity change % (negative = inhibition) [6] 0.364% | Potency [7] | activation [8] -2.08% | activation [19] -0.93% | Potency [9] | Potency [10] | Potency [11] | Potency [12] | max response [14] 0.653% | outcome [16] | Potency [17] | max response [18] -3.39%

CCCCC(=O)N(C)C
-2.95%: max response [4]
-11.8%: max response [1]
inactive: outcome [2] | outcome [3] | max response [5] 11.5% | activity change % (negative = inhibition) [6] 6.71% | Potency [7] | activation [8] -1.85% | activation [19] -0.0165% | Potency [9] | Potency [11] | activation [13] 1.62% | max response [14] -3.71% | Potency [15] | outcome [16] | Potency [17] | max response [18] -1.17%

O=[N+]([O-])c1ccc(NCCO)c(OCCO)c1
-6.21%: max response [4]
4.58%: max response [1]
inactive: outcome [2] | outcome [3] | max response [5] -6.4% | activity change % (negative = inhibition) [6] -13.2% | Potency [7] | activation [8] -3% | Potency [9] | Potency [10] | Potency [11] | activation [13] 0.85% | max response [14] -4.01% | outcome [16] | Potency [17] | max response [18] 6.98%

O=Cc1cccc(Br)c1
0.346%: max response [4]
0.636%: max response [1]
inactive: outcome [2] | outcome [3] | max response [5] 4.36% | activity change % (negative = inhibition) [6] -16.4% | Potency [7] | activation [8] -0.251% | Potency [9] | Potency [10] | Potency [11] | Potency [12] | activation [13] 0.191% | max response [14] -2.07% | Potency [15] | outcome [16] | Potency [17] | max response [18] 0.536%

CC(C)CCOC(=O)/C=C/c1ccccc1
5.75%: max response [4]
active: Potency [7] 22.4 µM
inactive: outcome [2] | outcome [3] | max response [5] -10.7% | activity change % (negative = inhibition) [6] -18.5% | activation [8] 1.36% | activation [19] -1.28% | Potency [9] | Potency [10] | Potency [11] | activation [13] 0.411% | max response [14] 0.372% | Potency [15] | outcome [16] | Potency [17] | max response [18] 5.13%
7.69%: max response [1]

c1ccc(Oc2ccccc2)cc1
-2.47% and -11.6%: max response [4]
inactive: outcome [2] | outcome [3] | max response [5] -1.69% and -4.15% | activity change % (negative = inhibition) [6] 13.9% and 3.24% | Potency [7] | activation [8] -0.263% and 10.2% | activation [19] -0.173% and -1.25% | Potency [9] | Potency [11] | Potency [12] | max response [14] -7.64% and 0.0496% | Potency [15] | outcome [16] | Potency [17] | max response [18] 5.45% and -9.72%
-5.86% and -5.26%: max response [1]

CC=C(Cl)Cl
-16.9%: max response [1]
inactive: outcome [2] | outcome [3] | max response [5] -5.31% | activity change % (negative = inhibition) [6] -14.6% | Potency [7] | activation [8] -2.14% | activation [19] -0.14% | Potency [9] | Potency [10] | Potency [11] | activation [13] -0.394% | max response [14] -5.05% | Potency [15] | outcome [16] | Potency [17] | max response [18] -6.27%
-7.38%: max response [4]

CCCC(C)CO (stereo unspecified)
inactive: outcome [2] | outcome [3] | max response [5] -5.45% | activity change % (negative = inhibition) [6] 6.59% | Potency [7] | activation [8] 0.0206% | activation [19] -0.126% | Potency [9] | Potency [10] | Potency [11] | activation [13] -0.17% | max response [14] -5.48% | Potency [15] | outcome [16] | Potency [17] | max response [18] 13.6%
5%: max response [4]
-14.8%: max response [1]

O=[N+]([O-])c1c(Cl)cc(Cl)cc1Cl
inactive: outcome [2] | outcome [3] | max response [5] 8.69% | activity change % (negative = inhibition) [6] 3.07% | Potency [7] | activation [8] 1.35% | activation [19] -0.147% | Potency [9] | Potency [10] | Potency [11] | activation [13] 0.0842% | Potency [15] | outcome [16] | Potency [17] | max response [18] -2.01%
-6.72%: max response [1]
-2.99%: max response [4]

CC(C)(C)OCC1CO1 (stereo unspecified)
-6.46%: max response [4]
inactive: outcome [2] | outcome [3] | max response [5] -4.17% | activity change % (negative = inhibition) [6] 13.4% | Potency [7] | activation [8] 0.176% | activation [19] 0.44% | Potency [9] | Potency [10] | Potency [11] | activation [13] 2.26% | Potency [17]
-14.1%: max response [1]

Cc1c(N)cccc1[N+](=O)[O-]
-6.48%: max response [4]
-2.78%: max response [1]
inactive: outcome [2] | outcome [3] | max response [5] -2.95% | activity change % (negative = inhibition) [6] -5.59% | Potency [7] | activation [8] -0.892% | Potency [9] | Potency [10] | Potency [11] | activation [13] -0.541% | max response [14] -5.39% | Potency [15] | outcome [16] | Potency [17]

C=CCCC
-12.1%: max response [1]
inactive: outcome [2] | outcome [3] | max response [5] 8.21% | activity change % (negative = inhibition) [6] 20.1% | Potency [7] | activation [8] -0.508% | activation [19] -0.388% | Potency [9] | Potency [10] | Potency [11] | max response [14] -5.85% | Potency [15] | outcome [16] | Potency [17] | max response [18] 3.55%
2.87%: max response [4]

Source: PubChem BioAssay (NCATS)
